Calls of active or inactive are those of the source. The calls were made as follows: active = hit-call score of the fitted dose curve at least 0.9, where 1 is the maximum; inactive = score below 0.9.
assay: ATG_TCF_b_cat_CIS: Attagene CIS-FACTORIAL HepG2 Assay for human T-Cell-Factor with beta-catenin (TCF/b-cat) (AID 2282965); conditions: HepG2 TCF/beta-catenin cis-reporter transcription, actives raise or lower the signal
Protocol: ATG_CIS is a cell-based, multiplexed-readout assay that uses HepG2, a human liver cell line, with measurements taken at 24 hours after chemical dosing in a 24-well plate.ATG_TCF_b_cat_CIS is one of 52 assay component(s) measured or calculated from the ATG_CIS assay. It is designed to make measurements of mRNA induction, a form of inducible reporter, as detected with fluorescence intensity signals by Reverse transcription polymerase chain reaction (RT-PCR) and Capillary electrophoresis technology.Data from the assay component ATG_TCF_b_cat_CIS was analyzed into 1 assay endpoint. This assay endpoint, ATG_TCF_b_cat_CIS, was analyzed with bidirectional fitting relative to DMSO as the negative control and baseline of activity. Using a type of inducible reporter, measures of mRNA for gain or loss-of-signal activity can be used to understand the reporter gene at the transcription factor-level as they relate to the gene TCF7 and TCF7L2 and LEF1 and TCF7L1. Furthermore, this assay endpoint can be referred to as a primary readout, because this assay has produced multiple assay endpoints where this one serves a reporter gene function. To generalize the intended target to other relatable targets, this assay endpoint is annotated to the dna binding intended target family, where the subfamily is HMG box protein.
Human liver HepG2 cells are transiently transfected with multiple reporter transcription units (MRTUs) in 6-well plates using FuGene 6 reagent (Roche; 3 ml FuGene/1 mg DNA). The MRTU constructs are regulated by a cis-regulating element (promoter). […] A major difference between the CIS and TRANS system is that in CIS activities of endogenous TFs are measured, whereas the TRANS assay evaluates changes in activities of exogenous, chimeric NR-Gal4 proteins. […] At the end of 24 hour incubation, total RNA was isolated using TriZol reagent (Invitrogen). The isolated RNA is then reverse-transcribed using oligo(dT) primer and Mo-MLV reverse transcriptase (Invitrogen) with DNAse I (Ambion) treatment for 30 min. The one-tenth of the produced cDNA was amplified by PCR using Taq DNA polymerase (Invitrogen) and two reporter sequence-specific primers. The PCR products were fluorescently labeled by primer extension with 6-arboxyfluorescein (6-FAM) 5'-labeled reporter sequence-specific primer (2 min at 95 C, 20 s at 68 C and 10 min at 72 C) and these products were digested with 5U of HpaI (New England Biolabs) for 2h at 37 C. The fragments were purified using Qiaquick PCR columns (Qiagen), analyzed on an ABI 3130xL genetic analyzer (Applied Biosystems) with peak positions identified by using a set of X-rhodamine (ROX)-labeled MapMarker1000 molecular weight standards (BioVentures). The raw capillary electrophoresis data was processed using Attagraph software (Attagene).

Row | SMILES | outcome | AC50
1 | CC1(C)CC(=O)CC(C)(C)N1[O] | inactive | –
2 | O=S(=O)(O)OOS(=O)(=O)O | inactive | –
3 | Cc1ccc(OP(=O)(Oc2ccc(C)cc2)Oc2ccc(C)cc2)cc1 (tested in a mixture with another compound) | inactive | –
4 | CC1(C)[C@H](C(=O)O[C@H](C#N)c2cccc(Oc3ccccc3)c2)[C@@H]1C=C(Br)Br | inactive | –
5 | [N-]=[N+]=CC(=O)OC[C@H](N)C(=O)O | inactive | –
6 | C=CCO | inactive | –
7 | CCOP(=O)(OCC)OCC | inactive | –
8 | CN(C)CCC#N | inactive | –
9 | COc1ccc(CO)cc1 | inactive | –
10 | CC=Cc1ccc2c(c1)OCO2 | – | 80.8 µM (active)
11 | CN1C[C@H](C(=O)N[C@]2(C)O[C@@]3(O)[C@@H]4CCCN4C(=O)[C@H](Cc4ccccc4)N3C2=O)C=C2c3cccc4[nH]cc(c34)C[C@H]21 | – | 94.2 µM (active)
12 | CNC(=O)Oc1cc(C)c(SC)c(C)c1 | inactive | –
13 | BrCBr | inactive | –
14 | SCc1ccco1 | inactive | –
15 | COc1cc(OC)c(OC)cc1C=O | inactive | –
16 | CCC(C)(C)O | inactive | –
17 | ClCCCCCCCl | inactive | –
18 | c1ccc2c(c1)CCCC2 | inactive | –
19 | O=[N+]([O-])c1cc(C(F)(F)F)c(Cl)c([N+](=O)[O-])c1Cl | – | 5.54 µM (active)
20 | ClC1=C(Cl)[C@]2(Cl)[C@@H]3[C@@H](Cl)[C@H](Cl)C[C@@H]3[C@@]1(Cl)C2(Cl)Cl | inactive | –

Row | SMILES | outcome | AC50
21 | O=P(O)(Oc1ccccc1)Oc1ccccc1 | inactive | –
22 | [Cl][Sb]([Cl])[Cl] | – | 186 µM (active)
23 | CCC(=O)c1ccc(Cl)cc1 | inactive | –
24 | COCC(=O)N(c1c(C)cccc1C)N1CCOC1=O | inactive | –
25 | Cc1ncc(C[n+]2csc(CCO)c2C)c(N)n1 | inactive | –
26 | CN(N=O)c1ccccc1 | inactive | –
27 | CCC(C)c1cc([N+](=O)[O-])cc([N+](=O)[O-])c1OC(=O)C=C(C)C (stereo not given) | – | 31.8 µM (active)
28 | CC(C)CCCCCCCOP(=O)(Oc1ccccc1)Oc1ccccc1 | inactive | –
29 | CCCCOC(=O)CCC(=O)OCCCC | inactive | –
30 | O=C1Nc2ccc(Cl)cc2C(c2ccccc2)=NC1O (stereo not given) | – | 28.9 µM (active)
31 | CC(C)(C)C(O)C(Oc1ccc(-c2ccccc2)cc1)n1cncn1 (stereo not given) | – | 51.8 µM (active)
32 | O=C(O)C(Br)Br | inactive | –
33 | Clc1ccc(-c2ccccc2)cc1 | inactive | –
34 | CCCCCCC1CCOC1=O (stereo not given) | inactive | –
35 | O=C(O)CCl | inactive | –
36 | C=CC(=O)OCCCCOC(=O)C=C | – | 60.4 µM (active)
37 | CCCC=NO | inactive | –
38 | N#CCNCC#N | inactive | –
39 | C=Cc1cccc(CCl)c1 | inactive | –
40 | CCN(CC)C(=S)S | inactive | –
